CD11b adhes inh: inhibitors of human CD11b/CD18 binding to fibrinogen | P05107+P11215 | K562 CD11b/CD18 adhesion to fibrinogen, ATPlite luminescence; Mn2+ added to activate the integrin | inhibition, % at 10 µM | 93,000 compounds, 0.54% hits | AID 1497;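 active = primary inhibition of 50% or more at 10 µM, then 40% or more on retest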
D1 allo mod: D1 dopamine receptor (human) allosteric modulation. 58,000 compounds, 5.9% hits. HEK293 D1, CRE-luciferase, dopamine EC30 potentiation; actives deviate in either direction. AID 641. B-score at 10 µM;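 active = luminescence count or its row- and column-corrected plate score outside the 99.7% band of the plate's sample wells, on either side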
Target sequence (P21728 whole entry, looked up): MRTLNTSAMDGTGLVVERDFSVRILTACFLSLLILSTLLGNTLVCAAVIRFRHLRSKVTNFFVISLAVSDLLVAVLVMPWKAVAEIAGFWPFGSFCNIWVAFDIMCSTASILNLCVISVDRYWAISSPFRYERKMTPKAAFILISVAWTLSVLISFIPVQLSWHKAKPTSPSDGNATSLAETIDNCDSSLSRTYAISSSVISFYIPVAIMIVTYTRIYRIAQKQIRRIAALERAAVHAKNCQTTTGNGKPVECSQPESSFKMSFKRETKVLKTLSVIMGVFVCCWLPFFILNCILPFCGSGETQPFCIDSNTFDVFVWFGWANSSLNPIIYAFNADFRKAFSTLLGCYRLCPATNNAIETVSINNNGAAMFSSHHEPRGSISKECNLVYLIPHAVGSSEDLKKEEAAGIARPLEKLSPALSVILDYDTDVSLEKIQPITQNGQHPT
FAK inh: blocks human focal adhesion kinase activity; Q05397; biochemical FAK kinase activity assay; inhibition, %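 (tested at 7 µM)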; 97,000 compounds, 0.84% hits; in the data active = inhibition above about 19%;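 also: 0% = DMSO and 100% = reference compound high control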
hDAT+cocaine: human DAT dopamine uptake with cocaine, either direction; LLC-PK1 hDAT cells, [14C]-dopamine uptake with cocaine IC80; actives deviate in either direction; 110,000 compounds, 1.3% hits; B-score at 10 µM;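 active = Z score or B-score, a plate-position-corrected score, falls beyond the plate's 99.7% confidence bounds, in either direction; inactive = both scores lie inside the 99.7% bounds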;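 also: scored against the spread of the other compound wells on the same plate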
Pyk2 oligo antag: Pyk2 (human) oligomerization antagonism | Q14289 | Q293 cells, Pyk2 FERM NanoBiT luminescence; active compounds read low | z-score (the deposit names both 25 µM and 10 µM) | 99,000 compounds, 0.83% hits | AID 1347419;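 active = Z-score of -3 or lower, scaled per plate to the spread of control and sample wells; inactive = z-score above -3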;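 also: negative z-score means lost luminescence so less FERM oligomerization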
CD11b adhes enh: CD11b/CD18-fibrinogen binding enhancement; activation, % at 10 µM; K562 CD11b/CD18 adhesion to fibrinogen, ATPlite luminescence; AID 1499; P05107+P11215; 93,000 compounds, 0.07% hits;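 active = 10 µM primary screen giving 50% or more activity, confirmed by 40% or more on retest at that dose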
Active calls of the source: *; . = no result given. The sample as a whole holds a higher share of hits than the screen did.

SMILES	CD11b adhes inh	D1 allo mod	FAK inh	hDAT+cocaine	Pyk2 oligo antag	CD11b adhes enh
CS(=O)(=O)N(CCc1ccccc1)CC(=O)N1CCc2ccccc2C1	-18	-0.28	-1	0.18	-0.18	-3
CCOC(=O)c1sc(=S)n(C)c1C	-1	.	-2	-0.17	1.4	-4
CC1CCc2ccccc2N1C(=O)c1cccs1 (configuration not stated)	-2	.	1	-7.3*	-0.28	-2
CCN(CC)C(=O)/C(=C\c1ccc(Br)cc1)NC(=O)c1ccccc1OC	11	.	-2	15*	-0.69	-4
COC(=O)C1=C(C)Nc2nc(-c3ccccc3)nn2C1c1ccc(C)o1 (configuration not stated)	-13	-7.3*	4	0.67	.	1
O=C(Nc1ccc(Cc2ccncc2)cc1)c1ccc(S(=O)(=O)N2CCOCC2)cc1	93*	0.26	-2	-0.16	-1.7	-10
COc1cc(NC(=O)CSc2ncnc3c2cnn3Cc2ccccc2)cc(OC)c1	64*	.	0	0.59	-1.7	0
O=C(c1ccc(Br)o1)N1CCN(C/C=C/c2ccccc2)CC1	1	-3.7*	0	1.4	0.47	4
O=C(NNC(=S)NC(=O)C12CC3CC(CC(C3)C1)C2)c1ccncc1	28	.	0	0.16	-0.86	2
COc1cccc2c3c(c(C)nc12)CC(C)O3 (configuration not stated)	-1	-3.4*	1	-0.23	0.06	-1
O=C(O)c1ccc2c(c1)C(=O)N(N1C(=O)c3ccccc3C1=O)C2=O	.	.	.	.	0.16	.
CC1CCN(c2nc(-c3ccc(F)cc3)cc(C(F)(F)F)n2)CC1	.	.	-3	0.57	1.2	.
CCC(Sc1nc2n[nH]c(C)c2c(=N)n1-c1ccc(C)c(Cl)c1)C(=O)N1CCOCC1 (configuration not stated)	16	0.73	.	0.74	-2.5	-1
Cn1ccnc1SCC(=O)Nc1ccc2ccccc2c1	-24	-6.6*	-1	1.1	0.03	2
COc1cc(NC(=O)CSc2c3c(nc4ccccc24)CCC3)cc(OC)c1OC	1	.	.	.	0.62	0
CCCn1c(SCC(=O)Nc2ccc3c(c2)OCO3)nc2c1c(=O)n(C)c(=O)n2C	-2	4.8*	.	-0.71	-0.23	3
C=CCn1c(N)c(C(=O)OCC)sc1=S	.	.	6	1.1	1.7	.
Cc1cc(-c2ccco2)c(C#N)c2nc3ccccc3n12	1	1.4	.	-0.23	-0.04	43
CCOc1ccc(CCNC(=O)C2CCCN(C(=O)N(C)C)C2)cc1OCC (configuration not stated)	.	-7.9*	-5	-0.66	0.89	.
O=C(c1ccc(CN2CCOCC2)cc1)N1CCC(Cc2ccccc2)CC1	-2	-3.3*	0	2.1	-0.55	-2
CCCCC(O)(C(NC=O)C(=O)OC)C(F)(F)F (configuration not stated)	-1	-0.017	3	-8.6*	0.63	-4
CS(=O)(=O)NCc1nnc(SCC(=O)NC2CCCCC2)n1-c1ccc(F)cc1	-19	0.15	-1	1.2	0.62	1
CCc1ccc2[nH]c(=O)c(CN(CCCN3CCOCC3)C(=O)Nc3cccc(Cl)c3)cc2c1	-4	0.4	-1	3.3*	-0.56	-2
COc1ccc(/C=C2\CCc3ccccc3C2=O)cc1Cn1nc(C)cc1C	18	.	-1	4.9*	-1.5	-7
COc1cccc(C2CC(c3cccs3)=NN2C(=O)CSc2nc3c(cnn3-c3ccc(F)cc3)c(=O)[nH]2)c1OC (configuration not stated)	.	.	.	3*	.	.
SMILES	CD11b adhes inh	D1 allo mod	FAK inh	hDAT+cocaine	Pyk2 oligo antag	CD11b adhes enh
CCOC(=O)c1c(C)n(C)c2ccc(OC)c(NC(=O)CN3CCN(C(=O)c4ccco4)CC3)c12	-11	0.65	-6	-0.23	-0.05	0
CC(C)[C@H](NC(=O)NCCc1ccc(F)cc1)C(=O)O	-9	-0.36	-2	-0.88	2.2	-4
CCOc1ccc(-c2nnn(CC(=O)Nc3cccc(OC)c3)n2)cc1OCC	-16	13*	-5	1.4	-0.7	10
CSc1nc(-c2ccco2)nn1S(C)(=O)=O	-5	0.89	2	0.22	0.04	2
COc1cc(NC(=O)CCn2c(=O)[nH]c3ccsc3c2=O)cc(OC)c1	.	0.75	1	1.2	-0.64	.
CCCN(CCC)C(=O)Cn1c(=O)n(CCC(=O)NCCc2ccccc2)c(=O)c2ccccc21	-36	.	2	-8*	-0.11	-3
Cn1c(=O)c2c(nc(SC3C(=O)CC(C)(C)CC3=O)n2C)n(C)c1=O	2	0.24	.	-0.00015	1.1	-3
O=S(=O)(c1ccc2oc3ccc(S(=O)(=O)N4CCCCC4)cc3c2c1)N1CCCCC1	4	.	-2	1.1	-0.84	19

Source: PubChem (several laboratories)
